FBW7 act = activators of human E3 ligase FBW7. Q969H0. AlphaScreen FBW7–phospho-cyclin E peptide binding, activator screen. normalized activity (activation), % at 26.1 µM. actives 0.13% (n = 650,000); in the data active means normalized activity above about 1.9%;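 further: purified mutant Fbw7 with reduced substrate affinity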
GPR151 ag = human GPR151 activation. activation, % at 11.2 µM. Q8TDV0. actives 1% (n = 650,000). PathHunter beta-arrestin GPR151 cells, luminescence. AID 1508602; in the data active means activation above about 4.9%
TEAD-YAP block = TEAD-YAP interaction inhibition; HEK-TIYL cells, TEAD-Gal4/YAP UAS-luciferase luminescence; inhibition, % at 9.12 µM; actives 1.4% (n = 640,000); AID 1259422; in the data active means inhibition above about 32%
MITF primary = blocks human microphthalmia-associated transcription factor; O75030; AlphaScreen MITF homodimerization, bead proximity signal; inhibition, % at 2.6 µM; actives 0.91% (n = 650,000); AID 1259374; in the data active means inhibition above about 50%
Target sequence (O75030 whole entry, looked up): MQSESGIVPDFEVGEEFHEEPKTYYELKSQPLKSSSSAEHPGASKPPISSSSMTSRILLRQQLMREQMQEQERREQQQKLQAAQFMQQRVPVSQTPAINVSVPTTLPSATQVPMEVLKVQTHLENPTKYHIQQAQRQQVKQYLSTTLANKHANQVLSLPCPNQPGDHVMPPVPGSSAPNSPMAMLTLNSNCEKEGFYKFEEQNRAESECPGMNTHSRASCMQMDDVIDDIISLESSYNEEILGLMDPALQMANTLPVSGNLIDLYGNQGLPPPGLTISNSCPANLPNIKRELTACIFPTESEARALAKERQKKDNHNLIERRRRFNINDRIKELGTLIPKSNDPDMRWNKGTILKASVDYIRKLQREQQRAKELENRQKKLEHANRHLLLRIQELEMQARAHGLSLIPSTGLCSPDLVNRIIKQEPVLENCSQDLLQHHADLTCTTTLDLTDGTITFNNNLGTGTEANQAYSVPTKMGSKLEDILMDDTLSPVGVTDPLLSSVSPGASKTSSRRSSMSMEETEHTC
MITF inh conf = confirmation of human MITF inhibitors; shares compounds with MITF primary; AlphaScreen MITF homodimerization, biotin/His-MITF beads; inhibition, % at 2.6 µM; actives 16% (n = 4,700); AID 1259372;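 active means inhibition above a cutoff derived from the DMSO control wells, cut at about 28% in these data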;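 further: inhibitors lower the bead chemiluminescence by keeping MITF from dimerizing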
AlphaScreen DR = AlphaScreen optical interference, dose response counter-screen | shares compounds with MITF primary | AlphaScreen optical interference counterscreen, cell-free | IC50, µM | actives 6% (n = 480) | AID 1259373; call rule not given here
AlphaScreen intf2 = counter-screen: compounds optically interfering with AlphaScreen. AID 1259376. actives 7.6% (n = 4,700). shares compounds with MITF primary. inhibition, % at 2.6 µM. LysRS AlphaScreen counterscreen, signal interference, triplicate;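 active means inhibition above a cutoff derived from the DMSO control wells, cut at about 30% in these data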
Of the large screens only hits and unclear results are named; the others gave an inactive call (follow-up assays come after a bar, where shown). Hits are enriched below; roughly 3.5% of the tested compounds scored in any of these assays.

O=C(CNCCc1ccc2c(c1)OCCO2)N1CCc2ccccc21	MITF primary 51 | MITF inh conf inactive | AlphaScreen intf2 inactive
CSc1ccc(CN2CCN(C3CCCC3)CC2)cc1	MITF primary 54 | MITF inh conf inactive | AlphaScreen intf2 inactive
CCN1CCc2c(sc(NC(=S)NC(=O)/C=C/c3ccccc3)c2C(N)=O)C1	none
NNc1nc(NN)nc(Nc2ccccc2)n1	MITF primary 65.2 | MITF inh conf 97.4 | AlphaScreen intf2 100.3
O=C1N[C@H](Cc2ccc(O)cc2)C(=O)N2CCN(C(=O)NCc3ccccc3)C[C@H]12	MITF primary 75 | MITF inh conf 72 | AlphaScreen DR inactive | AlphaScreen intf2 inactive
COCCNc1c(-c2cnn(C)c2C)nc2cnccn12	none
COc1cc(C(C)=O)ccc1OCCN1CCN(Cc2ccccc2)CC1	MITF primary 62 | MITF inh conf inactive | AlphaScreen intf2 inactive
O=C(CN(c1ccccc1)S(=O)(=O)c1ccccc1)N1CCOCC1	none
O=C(CSc1ccc(-c2ccccn2)nn1)c1ccccc1	MITF primary 53.0 | MITF inh conf 88.0 | AlphaScreen intf2 100.3
Cc1ccc(C)c(N2C(=O)/C(=C/c3ccc4c(c3)OCO4)N=C2c2ccc(Br)cc2)c1	none
OCCN1CCN(c2cc(-c3ccncc3)nc(-c3ccccc3)n2)CC1	none
Cc1ccc(NCc2ccccn2)c(Br)c1	MITF primary 59 | MITF inh conf inactive | AlphaScreen intf2 inactive
COc1ccc(OCC(O)CNCCCN(C)C)c(C(C)(C)C)c1 (stereo not given)	MITF primary 68 | MITF inh conf inactive | AlphaScreen intf2 inactive
N#C/C(=C\c1ccc(O)c(O)c1)c1nc2ccccc2[nH]1	none
COc1cc(CN2CCN(Cc3ccc(Br)cc3)CC2)cc2c1OCO2	MITF primary 69 | MITF inh conf inactive | AlphaScreen intf2 inactive
Cn1c(SCc2ccccc2)nc(=O)c2ccccc21	none
COc1ccc(-c2noc(CC(=O)Nc3cc(C)on3)n2)cc1	none
OC(CNc1ccccc1)Cn1ccc2ccccc21 (stereo not given)	MITF primary 52 | MITF inh conf inactive | AlphaScreen intf2 inactive
CC(C)C(NC(=O)c1ccoc1)c1nnc2n1CCN(Cc1cc3ccccc3[nH]1)CC2 (stereo not given)	MITF primary 69.1 | MITF inh conf inactive | AlphaScreen intf2 inactive
COc1ccccc1CN1CCN(Cc2cccc(OC)c2OC)CC1	MITF primary 86 | MITF inh conf inactive | AlphaScreen intf2 inactive
Fc1ccc(OCCCN2CCNCC2)cc1	none
c1ccc(CCCN2CCc3nc4ccncc4cc3C2)cc1	none
CCc1ccc(CN2CCN(Cc3ccc(OC)c(OCc4ccccc4)c3)CC2)cc1	MITF primary 74 | MITF inh conf inactive | AlphaScreen intf2 inactive
COc1ccccc1NC(=O)N1CCC2(CC1)OCCc1c2[nH]c2ccccc12	none
Cc1ccc(OCCNCCC(=O)O)cc1	MITF primary 56.8 | MITF inh conf inactive | AlphaScreen intf2 inactive
O=C(NCCC1=CCCCC1)c1oc(=O)c2ccccc2c1-c1ccccc1	none
CCOCCCNC(=O)/C(C#N)=C/c1c(Oc2ccc(F)cc2)nc2ccccn2c1=O	none
CC1=C(C(=O)N2CCOCC2)C(c2ccc(C)cc2)NC(=S)N1 (stereo not given)	MITF primary 70.2 | MITF inh conf inactive | AlphaScreen intf2 inactive
O=C(CN1CCN(C/C=C/c2ccccc2)CC1)NCc1ccccc1	MITF primary 73 | MITF inh conf inactive | AlphaScreen intf2 inactive
CCS(=O)(=O)N1CCN(Cc2ccccc2[N+](=O)[O-])CC1	none
COc1ccc(CN2CCN(S(=O)(=O)c3ccc([N+](=O)[O-])cc3)CC2)cc1	MITF primary 53 | MITF inh conf inactive | AlphaScreen intf2 inactive
Brc1ccc(CN2CCC(N3CCCCC3)CC2)cc1	none
O=C(NCc1cccnc1)c1ccnc(-c2cccs2)c1	MITF primary 51 | MITF inh conf 30 | AlphaScreen DR inactive | AlphaScreen intf2 inactive
O=C(CN1CCN(C(=O)CSc2ccc(F)cc2)CC1)c1cccs1	MITF primary 80 | MITF inh conf inactive | AlphaScreen intf2 inactive
CCCC(=O)N1CCN(c2cccc3c2C(=O)N(Cc2cnn(C)c2C)C3=O)CC1	MITF primary 97.3 | MITF inh conf inactive | AlphaScreen intf2 inactive
C/C=C/c1ccc(OCCCN2CCN(CC)CC2)c(OC)c1	MITF primary 63.1 | MITF inh conf inactive | AlphaScreen intf2 inactive
CCN(CC)C(=O)C1CCCN(Cc2cccc(F)c2)C1 (stereo not given)	MITF primary 58 | MITF inh conf inactive | AlphaScreen intf2 inactive
Cc1ccc(NC(=O)c2ccc(O)cc2)cc1C	none
Cc1ccc(OCCCn2cncn2)c(I)c1	MITF primary 54 | MITF inh conf inactive | AlphaScreen intf2 inactive
Cc1ccc(C)c(NC(=O)CC(NCCN)C(=O)O)c1 (stereo not given)	MITF primary 81 | MITF inh conf 36 | AlphaScreen intf2 58
CCN(CC)CC(=O)OCC1C(C)C=C(C)CC1C (stereo not given)	none
O=C(Nc1cccnc1Cl)c1cnn2c(C(F)(F)F)cc(-c3cccs3)nc12	none
COc1ccc(S(=O)(=O)N2CCN(Cc3ccc([N+](=O)[O-])cc3)CC2)cc1	none
CCc1nc(-c2ccccc2)c2ccccn12	MITF primary 55.5 | MITF inh conf inactive | AlphaScreen intf2 inactive
CC(Oc1ccccc1)C(=O)Nc1ccc2[nH]c(=O)[nH]c2c1 (stereo not given)	none
O=c1c2ccccc2nc(SCc2cc(F)cc3c2OCOC3)n1C1CCCCC1	MITF primary 69 | MITF inh conf inactive | AlphaScreen intf2 inactive
O=C1CCCN1CCCNc1nc(-c2ccc(N3CCOCC3)nc2)nc2c1ncn2CCN1CCCC1=O	none
O=C(/C=C/c1ccco1)NC(=S)Nc1ccc(Cl)c(C(=O)O)c1	MITF primary 76 | MITF inh conf 64 | AlphaScreen DR inactive | AlphaScreen intf2 inactive
O=C(CCOc1ccccc1)Nc1ccc(-c2nnc3n2CCCCC3)cc1	none
N#CCCNc1cc(-c2cccc(C(F)(F)F)c2)nc(-c2cccnc2)n1	MITF primary 103.7 | MITF inh conf inactive | AlphaScreen intf2 inactive
CCN(CC)S(=O)(=O)c1cc(C(=O)Nc2ccc(Br)cc2)ccc1F	none
CC(C)c1ccc(NC(=O)CSCC(=O)Nc2ccccc2)cc1	none
C=CCOC(=O)C1=C(C)NC(=S)NC1c1ccccc1OCC (stereo not given)	none
c1ccc(COc2ccc(OCCN3CCNCC3)cc2)cc1	MITF primary 70 | MITF inh conf inactive | AlphaScreen intf2 inactive

Source: PubChem
